In assay [1] the target is Cytochrome P450 2C19 (Homo sapiens) (UniProt P33261). Put plainly: Cytochrome P450 Family 2 Subfamily C Member 19 (CYP2C19) small molecule antagonists: luciferase reporter qHTS assay (AID 1671197). Note: nearly all actives have a fitted effect of over 65% in size. Note: potency is the fitted concentration of half-maximal effect. The method, boiled down:
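Luminescent readout of CYP2C19 activity: luciferin product detected 20 min after adding detection reagent. Before that, compound and enzyme-substrate mix preincubated 10 min at room temperature; NADPH-regenerating system started a 1 h, 37C reaction. Ketoconazole as positive control.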
A general note: Reporter assays use an easily measured gene product as a stand-in for the process of interest.

Assay [2] concerns the target Cytochrome P450 2C9 (Homo sapiens) (UniProt P11712). Put plainly: Cytochrome P450 Family 2 Subfamily C Member 9 (CYP2C9) small molecule antagonists: luciferase reporter qHTS assay (AID 1671198). Note: nearly all actives have a fitted effect of over 50% in size. Note: potency is the fitted concentration of half-maximal effect. An outline of the steps:
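Enzyme-substrate mix preincubated with compound 10 min at room temperature; reaction started with NADPH regeneration solution, 1 h 37C. Luminescent luciferin product read after 20 min detection reagent.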

Assay [3] deals with Cytochrome P450 1A2 (Homo sapiens) (UniProt P05177). Put plainly: Cytochrome P450 Family 1 Subfamily A Member 2 (CYP1A2) small molecule antagonists: luciferase reporter qHTS assay (AID 1671199). Note: nearly all actives have a fitted effect of over 50% in size. Note: potency is the fitted concentration of half-maximal effect. The method, boiled down: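 Read-out is luminescence from luciferin detection reagent (20 min) proportional to CYP1A2 activity; compounds in DMSO preincubated 10 min with enzyme and proluciferin substrate, then NADPH regeneration solution, 1 h, room temperature.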
Chain of Cytochrome P450 1A2 (Homo sapiens) (P05177 whole entry, looked up): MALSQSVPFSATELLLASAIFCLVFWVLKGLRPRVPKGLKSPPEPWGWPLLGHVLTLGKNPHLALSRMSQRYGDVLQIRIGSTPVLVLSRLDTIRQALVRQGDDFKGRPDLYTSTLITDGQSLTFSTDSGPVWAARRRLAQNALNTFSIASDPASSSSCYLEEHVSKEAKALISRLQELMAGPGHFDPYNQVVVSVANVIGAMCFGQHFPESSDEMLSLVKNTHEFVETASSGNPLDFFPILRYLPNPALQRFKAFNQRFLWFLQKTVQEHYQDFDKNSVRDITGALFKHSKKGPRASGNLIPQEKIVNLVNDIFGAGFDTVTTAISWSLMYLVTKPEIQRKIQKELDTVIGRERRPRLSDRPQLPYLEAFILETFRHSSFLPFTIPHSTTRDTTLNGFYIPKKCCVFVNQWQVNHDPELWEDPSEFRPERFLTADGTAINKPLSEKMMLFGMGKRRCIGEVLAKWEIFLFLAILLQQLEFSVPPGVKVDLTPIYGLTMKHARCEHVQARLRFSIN

For assay [4], the target named is Voltage-gated inwardly rectifying potassium channel KCNH2 (Homo sapiens) (UniProt Q12809). Put plainly: Human Ether-a-go-go-Related Gene (hERG) channel small molecule antagonists: fluorescence cell-based qHTS assay (AID 1671200).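 Note: hERG-expressing U2OS cells given a thallium stimulus after FluxOR II dye loading; series mostly up to about 77 µM; nearly all actives have a fitted effect of over 50% in size.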 The method, boiled down: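 hERG-U2OS cells plated overnight at 37 C, loaded with FluxOR II dye 1 h at RT in dark; after 10 min, thallium stimulus added. Fluorescence (480/540 nm) read kinetically for 2 min at 1 s intervals.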
Chain of Voltage-gated inwardly rectifying potassium channel KCNH2 (Homo sapiens) (Q12809 whole entry, looked up): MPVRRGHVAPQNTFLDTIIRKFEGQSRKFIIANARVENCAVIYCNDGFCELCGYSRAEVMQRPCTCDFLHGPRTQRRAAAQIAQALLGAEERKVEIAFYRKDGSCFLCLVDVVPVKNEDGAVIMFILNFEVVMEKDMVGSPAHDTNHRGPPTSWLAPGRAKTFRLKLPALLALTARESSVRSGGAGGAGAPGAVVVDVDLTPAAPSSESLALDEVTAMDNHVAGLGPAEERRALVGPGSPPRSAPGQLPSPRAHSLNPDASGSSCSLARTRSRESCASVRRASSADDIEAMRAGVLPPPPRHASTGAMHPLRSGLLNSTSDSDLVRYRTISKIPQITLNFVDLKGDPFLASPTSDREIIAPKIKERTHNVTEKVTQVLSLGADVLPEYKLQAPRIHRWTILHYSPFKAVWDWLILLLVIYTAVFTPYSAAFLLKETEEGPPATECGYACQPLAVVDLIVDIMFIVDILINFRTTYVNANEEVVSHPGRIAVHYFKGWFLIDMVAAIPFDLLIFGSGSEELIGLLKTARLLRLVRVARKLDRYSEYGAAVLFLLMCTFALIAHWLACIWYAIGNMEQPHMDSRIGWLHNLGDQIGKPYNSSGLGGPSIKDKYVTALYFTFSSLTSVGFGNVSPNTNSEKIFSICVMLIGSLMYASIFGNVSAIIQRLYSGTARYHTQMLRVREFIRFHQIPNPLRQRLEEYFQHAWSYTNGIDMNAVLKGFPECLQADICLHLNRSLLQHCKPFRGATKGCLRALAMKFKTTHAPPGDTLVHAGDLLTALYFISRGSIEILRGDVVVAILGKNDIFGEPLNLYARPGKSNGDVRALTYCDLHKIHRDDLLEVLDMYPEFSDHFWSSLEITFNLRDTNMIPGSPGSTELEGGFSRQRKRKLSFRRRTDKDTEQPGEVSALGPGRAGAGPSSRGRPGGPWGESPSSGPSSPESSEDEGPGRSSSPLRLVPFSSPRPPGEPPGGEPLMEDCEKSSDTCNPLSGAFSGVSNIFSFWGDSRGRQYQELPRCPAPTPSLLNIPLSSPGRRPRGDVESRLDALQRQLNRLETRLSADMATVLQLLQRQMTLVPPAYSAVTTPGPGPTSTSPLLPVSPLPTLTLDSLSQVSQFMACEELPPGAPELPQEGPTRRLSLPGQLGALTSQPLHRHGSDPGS

In assay [5] the target is Cytochrome P450 3A4 (Homo sapiens) (UniProt P08684). Put plainly: Cytochrome P450 Family 3 Subfamily A Member 4 (CYP3A4) small molecule antagonists: luciferase reporter qHTS assay (AID 1671201). Note: nearly all actives have a fitted effect of over 50% in size. Note: potency is the fitted concentration of half-maximal effect. The method, boiled down:
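P450-Glo CYP3A4 luminescent assay: compounds preincubated 10 min at room temperature with enzyme and proluciferin substrate, NADPH regeneration added, 1 h room-temperature reaction, stopped with luciferin detection reagent; luminescence read after 20 min. Ketoconazole positive control.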

Where “and” joins values, the source holds several entries; their conditions need not be identical. Equal values may be shown once. Results filed as inconclusive are left out. Some structures have more than one record in an assay (separate samples or runs), and their calls can disagree. Calls of active or inactive are those of the source. Calls come from the whole dose curve; as a rule, active = well fitted curve in the direction sought with a large enough effect in the repeat runs; inconclusive = weak or mixed curves; inactive = no such curve, though single readings can be large; an effect the other way counts as inactive or inconclusive.

Chain of Cytochrome P450 2C19 (Homo sapiens) (P33261 whole entry, looked up): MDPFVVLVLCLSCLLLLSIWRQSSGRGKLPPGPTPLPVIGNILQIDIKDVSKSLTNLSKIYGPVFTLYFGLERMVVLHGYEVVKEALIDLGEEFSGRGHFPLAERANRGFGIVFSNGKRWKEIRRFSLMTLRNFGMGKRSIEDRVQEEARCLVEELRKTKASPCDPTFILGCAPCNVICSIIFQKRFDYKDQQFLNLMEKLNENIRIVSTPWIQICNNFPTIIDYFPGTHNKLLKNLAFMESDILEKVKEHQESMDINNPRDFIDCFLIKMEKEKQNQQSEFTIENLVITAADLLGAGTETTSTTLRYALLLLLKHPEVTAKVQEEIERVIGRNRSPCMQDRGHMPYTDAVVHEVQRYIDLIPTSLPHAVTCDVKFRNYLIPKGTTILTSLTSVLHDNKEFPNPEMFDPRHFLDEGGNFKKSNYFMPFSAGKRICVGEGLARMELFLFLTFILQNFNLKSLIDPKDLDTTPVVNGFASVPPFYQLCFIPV
Chain of Cytochrome P450 2C9 (Homo sapiens) (P11712 whole entry, looked up): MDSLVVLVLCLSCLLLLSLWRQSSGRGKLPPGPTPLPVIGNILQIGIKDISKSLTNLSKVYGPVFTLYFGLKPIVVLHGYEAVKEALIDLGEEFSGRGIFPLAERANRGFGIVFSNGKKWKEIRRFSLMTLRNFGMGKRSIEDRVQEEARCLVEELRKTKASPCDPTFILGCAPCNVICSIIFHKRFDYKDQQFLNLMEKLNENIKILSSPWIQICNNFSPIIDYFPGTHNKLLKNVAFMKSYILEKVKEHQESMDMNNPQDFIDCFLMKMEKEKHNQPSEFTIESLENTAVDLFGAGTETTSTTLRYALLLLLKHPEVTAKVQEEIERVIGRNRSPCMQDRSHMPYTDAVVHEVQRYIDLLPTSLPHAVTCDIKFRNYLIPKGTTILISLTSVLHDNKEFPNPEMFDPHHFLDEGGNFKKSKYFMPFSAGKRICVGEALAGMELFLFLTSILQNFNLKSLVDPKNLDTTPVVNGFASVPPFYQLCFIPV
Chain of Cytochrome P450 3A4 (Homo sapiens) (P08684 whole entry, looked up): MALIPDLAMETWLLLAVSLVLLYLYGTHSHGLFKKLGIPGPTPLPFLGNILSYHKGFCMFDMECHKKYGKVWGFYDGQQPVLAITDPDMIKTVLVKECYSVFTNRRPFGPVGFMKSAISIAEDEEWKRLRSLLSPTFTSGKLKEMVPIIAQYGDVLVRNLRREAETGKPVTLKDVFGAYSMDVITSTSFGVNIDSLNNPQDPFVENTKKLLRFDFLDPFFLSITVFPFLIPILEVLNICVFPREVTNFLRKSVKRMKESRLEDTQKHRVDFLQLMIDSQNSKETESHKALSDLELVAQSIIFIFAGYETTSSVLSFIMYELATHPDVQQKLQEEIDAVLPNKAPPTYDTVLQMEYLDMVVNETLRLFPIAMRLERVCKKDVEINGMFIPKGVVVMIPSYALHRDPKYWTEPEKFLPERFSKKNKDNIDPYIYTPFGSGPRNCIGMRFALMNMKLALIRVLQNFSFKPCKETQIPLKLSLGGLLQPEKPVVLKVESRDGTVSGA

With `CC(=O)CCC=C(C)C`, the Potency entry in assay [1], in assay [2], in assay [3], in assay [4] and in assay [5] was “inactive” throughout.

`CCCCOC(=O)c1ccc(N)cc1`: the Potency entry in assay [4] is “inactive”.

As for `CNC(=O)Oc1ccc2c(c1)[C@]1(C)CCN(C)[C@@H]1N2C`, the Potency in assay [1] is 25.2 µM (active) and inactive; in assay [2], 71 µM (active) and inactive. For the same compound, the Potency result in assay [3], in assay [4] and in assay [5] was “inactive” throughout.

With `CCOC(=O)n1ccn(C)c1=S`, the Potency result in assay [1], in assay [2], in assay [4] and in assay [5] was “inactive” each time. Also, in assay [3], the Potency was 39.9 µM (active) and inactive.

`O=C(O)Cn1c(=O)n(Cc2ccc(Br)cc2F)c(=O)c2ccc(Cl)cc21`: the Potency result in assay [1], in assay [4] and in assay [5] was “inactive” each time. Moreover, the Potency in assay [2] was 31.7 µM (active) and 15.5 µM (active); in assay [3], 79.6 µM (active) and inactive.

For the compound `CN(C)c1ccc(O)c2c1C[C@H]1C[C@H]3[C@H](N(C)C)C(=O)C(C(N)=O)=C(O)[C@@]3(O)C(=O)C1=C2O`, the Potency entry in assay [1], in assay [2], in assay [3], in assay [4] and in assay [5] was “inactive” in each case.

For the compound `CSc1ccc(Cl)cc1`, the Potency entry in assay [1], in assay [2], in assay [3], in assay [4] and in assay [5] was “inactive” each time.

In the case of `CC(C)CC(C)O` (stereo not given), the Potency entry in assay [1], in assay [4] and in assay [5] was “inactive” throughout. The Potency result in assay [2] is “inactive and 31.7 µM (active)”.

For the compound `NCCN1CCNCC1`, the Potency result in assay [1], in assay [2], in assay [3], in assay [4] and in assay [5] was “inactive” in each case.

As to `CC(C)=CCl`, the Potency entry in assay [1], in assay [2], in assay [3], in assay [4] and in assay [5] was “inactive” throughout.

Take `Nc1nc(N)nc(-c2ccccc2)n1`: the Potency entry in assay [1], in assay [2], in assay [4] and in assay [5] was “inactive” in each case. Further, in assay [3], the Potency was 31.4 µM (active) and 35.6 µM (active).

As to `NC(=S)NNC(N)=S`, the Potency was 34.7 µM (active) and inactive in assay [1]; 35.6 µM (active) in assay [2]. Further, the Potency entry in assay [3], in assay [4] and in assay [5] was “inactive” throughout.

Consider `CC(O)CC(C)(C)O` (stereo not given), for which the Potency result in assay [1], in assay [2], in assay [3], in assay [4] and in assay [5] was “inactive” throughout.

As to `CCNc1cccc(C)c1`, in assay [1], the Potency was 30.5 µM (active) and inactive. Moreover, the Potency result in assay [3], in assay [4] and in assay [5] was “inactive” each time.

On to `CCCCCCCCCCCCCCCCO`, for which the Potency entry in assay [1], in assay [3], in assay [4] and in assay [5] was “inactive” throughout. In assay [2], the Potency was 17.8 µM (active) and inactive.

With `C=C(C)C(=O)OCC(C)C`, the Potency result in assay [1], in assay [2], in assay [3], in assay [4] and in assay [5] was “inactive” in each case.

As to `CC(C)CCCCCCCOC(=O)CCCCC(=O)OCCCCCCCC(C)C`, the Potency in assay [1] was 92.8 µM (active) and inactive. The Potency result in assay [2], in assay [3], in assay [4] and in assay [5] was “inactive” in each case.

On to `CC1(C)S[C@@H]2[C@H](NC(=O)COc3ccccc3)C(=O)N2[C@H]1C(=O)O`, for which the Potency entry in assay [1], in assay [3] and in assay [4] was “inactive” throughout.

Regarding `c1ccc2c(c1)Cc1ccccc1-2`, the Potency entry was “inactive and 35.6 µM (active)” in assay [1]; “inactive and 39.9 µM (active)” in assay [2]; 25.6 µM (active) and 7.96 µM (active) in assay [3]. For the same compound, the Potency result in assay [4] and in assay [5] was “inactive” throughout.

Turning to `O=C(O)c1cc2ccccc2cc1O`, the Potency in assay [1] is 35.3 µM (active) and 79.6 µM (active); in assay [2], 62.8 µM (active) and 56.4 µM (active); in assay [3] it was 39.9 µM (active). Also, the Potency entry in assay [4] and in assay [5] was “inactive” throughout.

In the case of `Brc1ccc(Br)c(Br)c1`, the Potency entry in assay [1], in assay [2], in assay [3], in assay [4] and in assay [5] was “inactive” in each case.

Take `O=C1c2ccccc2CCc2ccccc21`: the Potency was 18.2 µM (active) and 7.76 µM (active) in assay [1]; 36.3 µM (active) in assay [2]; 1.45 µM (active) and 1.62 µM (active) in assay [3]. For the same compound, the Potency result in assay [4] and in assay [5] was “inactive” in each case.

On to `CN/C(=C\[N+](=O)[O-])NCCSCc1csc(CN(C)C)n1`, for which the Potency result in assay [2], in assay [3], in assay [4] and in assay [5] was “inactive” in each case.

As for `C=CCCCCCCCCC(=O)O`, the Potency result in assay [1], in assay [3], in assay [4] and in assay [5] was “inactive” throughout. Also, the Potency in assay [2] is 39.9 µM (active).

In the case of `COc1ccc([N+](=O)[O-])cc1N`, the Potency was 35.7 µM (active) and 79.6 µM (active) in assay [1]; 40.1 µM (active) and 63.3 µM (active) in assay [2]; 22.5 µM (active) and 31.7 µM (active) in assay [3]; 35.7 µM (active) and 35.6 µM (active) in assay [5]. Further, the Potency entry in assay [4] was “inactive”.

On to `N#Cc1ccccc1`, for which the Potency entry in assay [1], in assay [2], in assay [3], in assay [4] and in assay [5] was “inactive” throughout.

In the case of `COc1ccc(C)cc1N`, the Potency was 38.6 µM (active) and 35.6 µM (active) in assay [1]; 28.3 µM (active) in assay [3]; 6.86 µM (active) and 20 µM (active) in assay [5]. Also, the Potency entry in assay [4] was “inactive”.

Turning to `O=S(=O)(O)c1ccccc1`, in assay [4], the Potency entry is “inactive”.

In the case of `CC1(C)OC[C@@H]2O[C@@]3(C(=O)O)OC(C)(C)O[C@H]3[C@@H]2O1`, the Potency result in assay [1], in assay [2], in assay [3], in assay [4] and in assay [5] was “inactive” each time.

Consider `O=C(O)CCCCCCCCC(=O)O`, for which the Potency in assay [1] is 50.5 µM (active) and inactive. Also, the Potency entry in assay [2], in assay [4] and in assay [5] was “inactive” each time.

Turning to `CNC(=S)N(C)C`, the Potency result in assay [1], in assay [2], in assay [3], in assay [4] and in assay [5] was “inactive” in each case.

As for `CCCCCCCCCCCC(=O)OC`, the Potency result in assay [1], in assay [2], in assay [3], in assay [4] and in assay [5] was “inactive” in each case.
